Shown are actives, neighbours in structure and some others; about 19% of the full set was active somewhere.
TDP1 cell CPT: growth inhibition of DT40 Tdp1-/-;hTDP1 cells with camptothecin (screen for TDP1 inhibitors); chicken DT40 Tdp1-/-;hTDP1 cells + 20 nM CPT, ATP luminescence, 48 h; Potency, µM (series often up to 46.2 µM), without a hit: at the highest dose activity change, negative = growth inhibition, actives largely listed as inhibitors; 420,000 compounds, 12% hits; AID 686979; further: potency means the concentration at half of the fitted maximal effect; on the % scale 0 is the no-effect control and ±100 the full control effect; nearly all actives have a fitted effect of over 55% in size
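Cell growth measured by CellTiter-Glo luminescence after a minimum 48 h, 37 C compound exposure with 20 nM CPT in Tdp1-knockout DT40 cells stably expressing hTDP1, seeded 400/well; qHTS titration format.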
IL-1B inflam inh: blocks inflammasome-driven IL-1 beta release; THP-1 LPS/ATP IL-1B secretion, AlphaLISA, 16 h; stronger effect = lower value; 360,000 compounds, 4.7% hits; activity change, % at 57.5 µM; in the data active means activity change below about -50%; inconclusive means mostly about -30% to -49%; further: on the % scale 0 is the no-effect control and ±100 the full control effect
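Secreted IL-1B measured by AlphaLISA bead assay after 16 h compound exposure of THP-1 cells; compounds (final up to 57.5 uM) added 1 h before LPS (250 ng/mL) and ATP (1.25 mM) stimulation; lower signal means less secretion.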
S-ASM inh: inhibitors of human secretory acid sphingomyelinase. P17405. placental ASM, HMU-PC fluorogenic substrate, 60 min. Potency, µM (titrated, usually from 57.5 µM), without a hit: at the top dose activity change, negative = inhibition, most hits filed as inhibitors. 340,000 compounds, 0.006% hits. AID 504937; further: potency means the concentration at half of the fitted maximal effect
Target sequence (P17405 47-631 limits assumed): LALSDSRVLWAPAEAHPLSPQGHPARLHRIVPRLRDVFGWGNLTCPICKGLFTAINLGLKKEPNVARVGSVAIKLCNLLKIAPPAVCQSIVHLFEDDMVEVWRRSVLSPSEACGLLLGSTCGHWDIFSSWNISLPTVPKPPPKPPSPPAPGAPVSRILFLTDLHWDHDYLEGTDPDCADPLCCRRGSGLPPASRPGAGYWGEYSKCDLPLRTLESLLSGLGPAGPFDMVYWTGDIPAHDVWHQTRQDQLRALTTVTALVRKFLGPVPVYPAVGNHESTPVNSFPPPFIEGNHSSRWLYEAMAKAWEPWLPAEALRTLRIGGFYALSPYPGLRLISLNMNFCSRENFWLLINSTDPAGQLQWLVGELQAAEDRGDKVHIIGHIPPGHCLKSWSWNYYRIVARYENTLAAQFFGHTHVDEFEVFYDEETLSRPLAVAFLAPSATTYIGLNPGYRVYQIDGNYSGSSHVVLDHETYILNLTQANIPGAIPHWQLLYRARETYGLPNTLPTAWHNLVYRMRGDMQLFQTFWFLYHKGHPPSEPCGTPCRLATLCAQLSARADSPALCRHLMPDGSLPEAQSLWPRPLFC
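Human placenta-derived ASM enzyme was preincubated with compound for 10 minutes at room temperature, then given fluorogenic substrate HMU-PC0 (9 uM final) for 60 minutes at 37 °C; a pH 10 stop preceded fluorescence reading at Ex 386/Em 447 nm.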
DT40 TDP1 no CPT: qHTS for Inhibitors of human tyrosyl-DNA phosphodiesterase 1 (TDP1): qHTS in cells in absence of CPT; DT40 Tdp1-/- hTDP1 cells, no CPT, ATP luminescence, 48 h; Potency, µM (titrated, usually from 46.2 µM), inactives show at the top dose activity change, negative = growth inhibition, usual class: inhibitors; 420,000 compounds, 15% hits; further: potency means the concentration at half of the fitted maximal effect; on the % scale 0 is the no-effect control and ±100 the full control effect; nearly all actives have a fitted effect of over 55% in size
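Growth kinetics read by CellTiter-Glo luminescence after ≥48 hr at 37 °C. Cells: DT40 Tdp1-/- stably carrying human TDP1, 400 per well, compound exposure in the absence of CPT (DMSO vehicle).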
HepG2 viability: HepG2 cytotoxicity, counter-screen for TGF-b inhibitors | HepG2 CAGA-GFP viability, ATP luminescence, 18 h | Potency, µM (titrated, usually from 46.1 µM), for inactives: at the highest dose activity change, negative = cytotoxicity, actives largely listed as cytotoxic | 410,000 compounds, 0.76% hits | AID 588856; further: potency means the concentration at half of the fitted maximal effect
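HepG2 CAGA-GFP cells (1000/well, DMEM with 1% FBS) received compound, then TGF-beta at 500 pg/mL final, and were incubated 18 hours at 37 degrees C. Viability was read by CellTiter-Glo luminescence. Media-only wells were set as complete cell-killing and DMSO as no toxicity.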
TGFb inhibitor: inhibitors of TGF-b signaling | HepG2 CAGA-GFP TGF-b/SMAD3 reporter, GFP fluorescence, 18 h; TGF-beta stimulated, 500 pg/mL final | AID 588855 | 410,000 compounds, 1.2% hits | Potency, µM (highest dose often 46.1 µM), inactives show at the top dose activity, negative = inhibition, most hits filed as inhibitors; further: potency means the concentration at half of the fitted maximal effect; on the % scale 0 is the no-effect control and ±100 the full control effect; nearly all actives have a fitted effect of over 65% in size
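Smad-responsive CAGA-GFP expression was quantified in HEPG2 cells exposed to compounds and 500 pg/mL final TGF-beta for 18 h at 37 degrees C; unstimulated wells defined full inhibition.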
Starred values were filed as active, the others as inactive; i = inactive; u = inconclusive; x = no result shown; [ ] = another dose, or the depositor's remark. Unless noted, the call rests on the fitted dose curve; in most records, active means well fitted curve in the direction sought with a large enough effect; inconclusive means small, poorly fitted or top-dose-only effect, or another doubt; inactive means no such curve, though single readings can be large; an effect the other way counts as inactive or inconclusive.

SMILES	TDP1 cell CPT	IL-1B inflam inh	S-ASM inh	DT40 TDP1 no CPT	HepG2 viability	TGFb inhibitor
COc1ccc(-n2c(SCC(=O)N3CCc4ccccc43)nnc2-c2c[nH]c3ccccc23)cc1	-13%	-4	-4%	0%	-1%	4%
CCCCn1c2ccc(C)cc2c2nnc(SCCN3CCCCC3)nc21	u	-78*	-10%	21µM*	-35%	-26%
C[C@@H]1CN([C@H](C)CO)C(=O)CCCn2cc(nn2)CO[C@H]1CN(C)S(=O)(=O)c1ccccc1F	-10%	-13	x	-15%	-4%	u
O=C(/C=C/c1cccc2ccccc12)c1ccncc1	21µM*	-82*	-4%	15µM*	11µM*	11µM*
CC1=C(C(=O)OC2CCCCCC2)C(c2cccc(Cl)c2)CC(=O)N1 (stereo not drawn)	18µM*	x	x	18µM*	-43%	u
O=C(CCNS(=O)(=O)c1ccc(Br)cc1)NCc1ccc(Cl)cc1	u	-20	-1%	0%	11µM*	-11%
CCn1c2ccccc2c2nnc(SCCN3CCOCC3)nc21	-20%	12	-7%	u	-22%	0%
O=C(C1CC1)N(CCN(Cc1ccccc1)C(=O)C1CC1)Cc1ccccc1	16µM*	-20	-3%	13µM*	10%	6%
CCCN(Cc1cc2cc(OC)ccc2[nH]c1=O)C(=O)c1ccncc1	u	48	26%	16µM*	7%	-3%
COc1cccc(/C=N/NC(=O)CNC(=O)c2cccnc2)c1O	-103%	128	26%	7.3µM*	0%	0%
Cc1[nH]n(C(N)=S)c(=O)c1N=Nc1ccccc1C(F)(F)F	u	-7	-10%	15µM*	-30%	-46%
COc1ccc(NC(=O)C2(C)Cc3c(-c4ccccc4)ccnc3O2)cc1OC (stereo not drawn)	u	6	x	u	-18%	0%
O=C(NCc1cccs1)c1ccc2sc([C@H]3C[C@H](O)[C@@H](CO)O3)nc2c1	-15%	23	x	-23%	-15%	6%
CC(C)(C)c1ccc(C(=O)C2CCCN(C(=O)CN3CCCC3=O)C2)cc1 (stereo not drawn)	u	40	-1%	u	-9%	-21%
CC(NC(=O)CSc1nc2sc3c(c2c(=O)n1-c1ccccc1)CCCC3)c1ccccc1 (stereo not drawn)	6.5µM*	36	-3%	u	-14%	-7%
Cc1cc(=O)[nH]c(N2CCOCC2)n1	0%	13	6%	-5%	-1%	-16%
CC(C)C[C@@H](CN1CCC[C@H]1CN1C(=O)C(=O)NC[C@@H]1Cc1ccccc1)N1C[C@H](Cc2ccc(O)cc2)N(CCc2ccccc2)C(=O)C1=O	u	-17	x	u	x	x
O=C(Cc1ccc(Cl)cc1)NCC(c1cccs1)S(=O)(=O)c1ccc(F)cc1 (stereo not drawn)	u	x	x	u	-6%	u
COC(=O)c1cccc(-n2c(CCC(=O)O)ccc2-c2ccc(OC)cc2)c1	15µM*	x	x	15µM*	6%	u
COc1ccc(CCNc2nc(-c3ccco3)cc(C(F)(F)F)n2)cc1OC	u	-8	-2%	u	-21%	0%
C/C(=N\OCC(=O)Nc1ccc(OC(F)(F)F)cc1)c1ccc2c(c1)OCCO2	-2%	-69*	-6%	u	-20%	-26%
COc1ccccc1NS(=O)(=O)c1ccc(C)c(NC(=O)C2CCCO2)c1 (stereo not drawn)	-15%	-5	-1%	u	-11%	10%
CCN(CC)C(=O)C1=C(C)N(CCCOC)C(=O)C(CC(=O)NC2CCCC2)C1 (stereo not drawn)	4%	7	x	2%	14%	1%
COc1cc(C(Nc2ccccn2)c2ccc3ccc(C)nc3c2O)cc(OC)c1O (stereo not drawn)	3.7µM*	-116*	3%	3.3µM*	-81%	u
CC(=O)c1cccc(NC(=S)NC(=O)c2ccc(C)cc2)c1	u	-7	3%	18µM*	6%	-10%
SMILES	TDP1 cell CPT	IL-1B inflam inh	S-ASM inh	DT40 TDP1 no CPT	HepG2 viability	TGFb inhibitor
Cc1cc(=O)n2[nH]c(-c3ccc(F)cc3)cc2n1	u	-5	0%	13µM*	-1%	-4%
c1ccc(Nc2nc(Nc3ccccc3)nc(N3CCNCC3)n2)cc1	u	-71*	-9%	u	-50%	u
CCOC(=O)c1c(C)[nH]c(C)c1C(=O)Cn1nnc(-c2ccccc2C)n1	15µM*	10	-9%	u	-12%	-26%
COc1ccc(CNC(=O)COC(=O)c2ccc(C)c(S(=O)(=O)N3CCOCC3)c2)cc1	-2%	-8	4%	-9%	-14%	-1%
CCS(=O)(=O)NCc1c(C)ncc2c1CCN(C(=O)c1ccc(F)cc1)C2	26%[9.04 µM]	x	x	-14%	x	x
COc1cccc(CN2CC(O)=C(c3nc(-c4ccc(Cl)cc4)cs3)C2=N)c1	-18%	53	0%	9.2µM*	18%	-5%
Cn1c(N2CCOCC2)c(C#N)c2ccccc21	-15%	0	3%	u	1%	-1%
COc1ccc(OC)c2nc3c(cc12)CCC3	2%	26	6%	-1%	-8%	0%
CC1=C(c2ccc(C)c(C)c2)S(=O)(=O)N=C1N1CCC(C(=O)N2CCC(C(N)=O)CC2)CC1	3%	x	x	7%	-2%	4%
Cc1ccc(C(C(=O)NCc2ccc(F)cc2)N(Cc2ccco2)C(=O)c2snc(C(N)=O)c2N)o1 (stereo not drawn)	15µM*	-71*	61%[11.5 µM]	15µM*	-6%	-6%
N/C(=N\OC(=O)N1CCOCC1)c1ccc(Br)cc1	21µM*	-21	7%	u	-31%	8%
Cc1cc(C)c(-c2cc(NC(=O)CSc3nncn3C)n(-c3ccccc3)n2)cc1C	18µM*	-13	0%	21µM*	-21%	-2%
